The results in this text go back to PubChem BioAssay (Tox21).

Results filed as inconclusive are left out. Where a call stands in place of a potency, no number is given. More than one record can exist for a structure, and the calls need not agree. The source made the active and inactive calls. Calls come from the whole dose curve; as a rule, active = well fitted activation curve with a large enough effect in the repeat runs; inconclusive = weak or mixed curves; inactive = flat fitted curve, though single readings scatter.
Potency is the fitted concentration of half-maximal effect.

The nature of this test: A CellTox Green Cytotoxicity Assay to monitor cytotoxicity in HEK293 cells - 32 hour (AID 1224881). Note: nearly all actives have a fitted effect of over 40% in size. Conditions: CellTox Green fluorescence; series mostly up to 76.8 µM. An outline of the steps:
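Nonlytic real-time cytotoxicity: HEK293 + CellTox Green reagent plated, 5 h preincubation, pintool compound addition (23 nL in DMSO), 37 C for 40 h, fluorescence measured at successive time points.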
Turning to `CCC(C)OC(=O)c1ccc(O)cc1` (configuration not stated), the Potency result was “inactive”. For `C/C=C/C(=O)O` the value was “inactive”; for `Cn1cnc([N+](=O)[O-])c1Sc1ncnc2nc[nH]c12`, 30.7 µM (active) and inactive. For `Cc1cccc(N(C)C(=S)Oc2ccc3ccccc3c2)c1` the value was “inactive”. For `O=C=Nc1ccc(Cc2ccc(N=C=O)cc2)cc1` the value was “inactive”; for `O=CCc1ccccc1`, “inactive”; for `CC(C(=O)O)c1cccc(C(=O)c2ccccc2)c1` (configuration not stated), “inactive”. Consider `c1cc(N(CC2CO2)CC2CO2)ccc1OCC1CO1` (configuration not stated), for which the Potency result was “inactive”. As for `Nc1ccccc1N`, the Potency was 50.1 µM (active).

Take `CCOCCOCCO`: the Potency entry is “inactive”. For the compound `CN(C)C(=N)N=C(N)N`, the Potency result was “inactive”. For `COC(C)COC(C)COC(C)CO` (configuration not stated) the value was “inactive”; for `O=C1c2cccc(O)c2C(=O)c2c(O)cccc21`, “inactive”. For `O=C(O)c1ccccc1Nc1cccc(C(F)(F)F)c1` the value was “inactive”. For `Cc1ccc2c(n1)Oc1ccc(C(C)C(=O)OCC(=O)N(C)C)cc1C2` (configuration not stated) the value was “inactive”; for `O=C(Nc1ccc(Cl)cc1)Nc1ccc(Cl)c(Cl)c1`, “inactive”; for `O=C(c1ccccc1)c1ccccc1O`, “inactive”. As to `C#C[C@]1(O)CC[C@H]2[C@@H]3CCC4=Cc5oncc5C[C@]4(C)[C@H]3CC[C@@]21C`, the Potency was 49 µM (active). For `CCCCc1oc2ccccc2c1C(=O)c1cc(I)c(OCCN(CC)CC)c(I)c1` the value was 44 µM (active); for `CCCCC(CC)COC(=O)c1ccc(N(C)C)cc1` (configuration not stated), “inactive”; for `C=CC(C)(CCC=C(C)C)OC(C)=O` (configuration not stated), “inactive”. For `COc1ccccc1/C=C/C=O` the value was “inactive”. On to `CC(=O)c1ccccn1`, for which the Potency entry is “inactive”. As for `CC(=O)Oc1ccccc1C(=O)Nc1ncc([N+](=O)[O-])s1`, the entry is “inactive”; as for `CC(C)Oc1ccc2c(=O)c(-c3ccccc3)coc2c1`, “inactive”; as for `Oc1ccc(O)cc1`, “inactive”. For `OC[C@H]1O[C@@H]2O[C@H]3[C@H](O)[C@@H](O)[C@@H](O[C@H]4[C@H](O)[C@@H](O)[C@@H](O[C@H]5[C@H](O)[C@@H](O)[C@@H](O[C@H]6[C@H](O)[C@@H](O)[C@@H](O[C@H]7[C@H](O)[C@@H](O)[C@@H](O[C@H]8[C@H](O)[C@@H](O)[C@@H](O[C@H]1[C@H](O)[C@H]2O)O[C@@H]8CO)O[C@@H]7CO)O[C@@H]6CO)O[C@@H]5CO)O[C@@H]4CO)O[C@@H]3CO` the value was “inactive”. For `CN(C)CCC=C1c2ccccc2CCc2ccccc21` the value was “inactive”; for `O=C(Nc1ccc([N+](=O)[O-])cc1Cl)c1cc(Cl)ccc1O`, 38.9 µM (active); for `Brc1cc(Oc2cc(Br)c(Br)c(Br)c2Br)c(Br)c(Br)c1Br`, “inactive”. For the compound `CCC(C)c1ccccc1O` (configuration not stated), the Potency is 38.6 µM (active). For `S=C(NC1CCCCC1)NC1CCCCC1` the value was “inactive”; for `CCCCOCCOCCO`, “inactive”. As for `O=C(COc1ccc(Cl)cc1)N1CCN(Cc2ccc3c(c2)OCO3)CC1`, the entry is “inactive”; as for `O=C(c1ccc(OCCN2CCCCC2)cc1)c1c(-c2ccc(O)cc2)sc2cc(O)ccc12`, 54.9 µM (active) and inactive. For `CC(C)OC(=O)C(C)(C)Oc1ccc(C(=O)c2ccc(Cl)cc2)cc1` the value was “inactive”; for `O=C(/C=C/C=C/c1ccc2c(c1)OCO2)N1CCCCC1`, “inactive”.
